Sampled rows, rich in hits. Any-hit rate of the full collection: about 2.9%.
PAFAH1B3 inh: blocks human PAF acetylhydrolase 1B catalytic subunit 3; Q15102; recombinant PAFAH1B3, FP-rhodamine probe, fluorescence polarization; inhibition, % at 3.39 µM; 340,000 compounds, 0.28% hits; AID 492972;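 active = inhibition above the screen-wide average of all tested compounds plus 3 SD, cut at about 25% in these data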;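 note: 0% = enzyme with DMSO only and 100% = wells lacking PAFAH1B3 protein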
pPAFAH inh: inhibitors of human plasma PAF acetylhydrolase (pPAFAH) | AID 463082 | inhibition, % at 3.39 µM | Q13093 | recombinant pPAFAH, FP-rhodamine probe fluorescence polarization | 330,000 compounds, 1.5% hits;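 active = inhibition above the mean inhibition across the screen plus 3 SD, cut at about 25% in these data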;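 note: inhibitors block binding of the rhodamine activity-based probe so polarization drops; 0% = enzyme with DMSO and 100% = wells lacking pPAFAH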
Target sequence (Q13093 whole entry, looked up): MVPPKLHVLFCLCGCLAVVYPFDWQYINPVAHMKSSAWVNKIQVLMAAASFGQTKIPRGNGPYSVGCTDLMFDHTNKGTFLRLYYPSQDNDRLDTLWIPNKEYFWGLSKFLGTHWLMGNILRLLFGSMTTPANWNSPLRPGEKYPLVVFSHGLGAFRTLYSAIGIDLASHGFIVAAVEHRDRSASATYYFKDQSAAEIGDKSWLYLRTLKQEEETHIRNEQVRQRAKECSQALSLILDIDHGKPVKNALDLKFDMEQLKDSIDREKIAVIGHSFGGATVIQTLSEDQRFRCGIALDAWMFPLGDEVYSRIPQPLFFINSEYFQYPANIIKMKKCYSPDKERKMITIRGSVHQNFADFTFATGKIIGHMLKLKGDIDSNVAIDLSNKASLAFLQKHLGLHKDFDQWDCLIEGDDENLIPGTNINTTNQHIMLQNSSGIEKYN
LYPLA2 inh: blocks human lysophospholipase 2, a PME1 counter-screen; O95372; recombinant LYPLA2, FP-Rh probe fluorescence polarization; inhibition, % at 5.9 µM; 320,000 compounds, 0.38% hits;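 active = inhibition above the screen-wide mean plus 3 SD, limit set per campaign, cut at about 26% in these data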;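 note: 0% = LYPLA2 with DMSO and 100% = wells lacking LYPLA2 enzyme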
LYPLA1 inh: counter-screen for PME1 inhibitors: inhibitors of human LYPLA1 | recombinant LYPLA1, FP-Rh probe fluorescence polarization | inhibition, % at 5.9 µM | 320,000 compounds, 0.16% hits | AID 2174;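 active = inhibition above the mean of all tested compounds plus 3 SD, set per campaign, cut at about 14% in these data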;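 note: inhibitors block serine hydrolase probe labeling of LYPLA1 so polarization falls; 0% = enzyme with DMSO and 100% = wells lacking LYPLA1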
PAFAH1B2 inh: blocks human PAF acetylhydrolase 1b catalytic subunit 2. P68402. recombinant PAFAH1B2, FP-rhodamine activity probe, fluorescence polarization. inhibition, % at 3.39 µM. 340,000 compounds, 1.2% hits. AID 492953;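 active = inhibition above the mean of all tested compounds plus 3 SD, cut at about 24% in these data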;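 note: 0% = enzyme with DMSO and 100% = wells lacking PAFAH1B2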
Target sequence (P68402 whole entry, looked up): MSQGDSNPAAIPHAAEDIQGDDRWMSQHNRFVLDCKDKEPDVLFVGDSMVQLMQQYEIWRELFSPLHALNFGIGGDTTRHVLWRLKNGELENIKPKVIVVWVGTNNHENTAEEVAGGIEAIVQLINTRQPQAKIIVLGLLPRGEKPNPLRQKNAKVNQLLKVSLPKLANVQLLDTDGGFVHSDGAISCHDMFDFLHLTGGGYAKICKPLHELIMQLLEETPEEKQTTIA
PAFAH2 inh: inhibitors of human PAFAH2 | 340,000 compounds, 0.99% hits | recombinant PAFAH2, FP-rhodamine activity probe, fluorescence polarization | inhibition, % at 3.39 µM | Q99487 | AID 492956;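 active = inhibition above the mean over all tested compounds plus 3 SD, cut at about 30% in these data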;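 note: inhibitors block probe labeling of enzyme so polarization drops; 0% = enzyme with DMSO and 100% = wells lacking PAFAH2 protein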
PAFAH2 confirm: confirmation of human PAFAH2 inhibitors | shares compounds with PAFAH2 inh | recombinant PAFAH2, FP-rhodamine activity probe, fluorescence polarization | inhibition, % at 3.39 µM | 2,300 compounds, 65% hits;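 active = mean inhibition over three repeats above a set limit taken from the earlier primary screen, cut at about 30% in these data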;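 note: inhibitor blocks binding of rhodamine activity probe so polarization falls; 0% = enzyme with DMSO and 100% = wells lacking PAFAH2 protein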
Starred values were filed as active, the others as inactive; nt = no result shown.

SMILES	PAFAH1B3 inh	pPAFAH inh	LYPLA2 inh	LYPLA1 inh	PAFAH1B2 inh	PAFAH2 inh	PAFAH2 confirm
CCOC(=O)Cc1csc(NC(=S)NC(=O)c2ccc([N+](=O)[O-])cc2)n1	2.9	-0.4	9.3	8.2	-2.5	7.7	nt
O=C(COC(=O)C12CC3CC(CC(C3)C1)C2)NC12CC3CC(CC(C3)C1)C2	1.1	22.8	3.4	2.4	14.1	90.2*	86.4*
Cc1cc(C)n(CC(C)Nc2nc3nonc3nc2N2CCCCC2)n1 (stereo unspecified)	7.2	-4.2	-0.8	-0.5	2.5	4.1	nt
CCOC(=O)N1CCN(C(=O)c2ccccc2CCc2ccccc2)CC1	-1.0	6.2	7.2	-1.4	0.8	8.3	nt
O=C(COC(=O)/C=C/c1ccco1)Nc1cc(S(=O)(=O)N2CCOCC2)ccc1Cl	-2.1	5.5	nt	nt	1.7	41.8*	37.0*
O=C(O)COc1ccccc1/C=C1\SC(=S)N(/N=C/c2ccccc2O)C1=O	14.4	1.6	-3.4	0.2	3.6	41.9*	31.9*
CCOc1ccccc1/C=N/NC(=O)c1cccc(S(=O)(=O)N(CC)CC)c1	1.3	-1.1	-0.6	-2.6	-1.1	-2.9	nt
COc1ccc(NC(=O)COC(=O)CC2CCCC2)cc1	4.3	19.5	nt	nt	3.2	57.7*	47.0*
O=C(COC(=O)c1ccc2ncsc2c1)Nc1ccccc1Cl	9.6	-1.8	nt	nt	3.1	59.4*	44.3*
CCN1CCN(C(c2cccs2)C(C)NC(=O)NC2CCCCC2)CC1 (stereo unspecified)	5.3	0.5	-1.3	-1.1	3.9	1.4	nt
CN(C)S(=O)(=O)n1cnc([C@@H]2[C@H]3C(=O)OC[C@@H]3C[C@@]23N=CN(Cc2ccccc2)C3=O)c1	7.7	2.3	1.5	-0.5	7.3	40.1*	34.2*
Cc1ccc(S(=O)(=O)N(C)C)cc1NC(=O)COC(=O)c1ccc2c(c1)NC(=O)CS2	8.2	3.5	-0.9	-5.2	3.7	51.9*	43.0*
CCOc1ccccc1N(CC(=O)NCCc1ccc(OC)c(OC)c1)S(=O)(=O)c1ccccc1	5.7	2.1	1.8	0.8	-1.3	6.3	nt
Cc1cccc(C)c1NC(=O)COC(=O)c1ccc2[nH]c3c(c2c1)CCCC3	3.0	11.8	-9.7	-4.7	-2.4	70.4*	62.1*
O=C(O)C(Cc1ccccc1)N1C(=O)c2ccccc2C1=O (stereo unspecified)	3.0	4.3	8.0	3.1	0.5	1.7	nt
COc1cccc(/C=C/C(=O)OCC(=O)NCc2ccc3c(c2)OCO3)c1	6.2	2.2	nt	nt	3.8	35.2*	16.8
CN(C)CCCN1c2ccccc2Sc2ccc(C(F)(F)F)cc21	11.2	10.9	-0.3	-4.6	7.7	-12.3	nt
COc1cc(C(=O)NNC(=S)NC(=O)c2ccc(F)cc2)cc(OC)c1OC	5.3	7.0	-1.4	3.9	8.7	50.9*	23.4
O=C(/C=C/c1ccco1)OCc1nnc(-c2ccccc2)o1	8.5	4.5	13.2	1.5	2.7	67.7*	54.5*
COc1ccc(N=Cc2cc(Cc3ccccc3Cl)cc([N+](=O)[O-])c2O)cc1OC	6.2	16.1	2.9	2.5	7.8	15.2	nt
CCNC(=O)OCc1cn(-c2ccc(Cl)cc2)nn1	9.3	3.7	-1.6	-1.6	0.5	2.4	nt
N/C(=N\OC(=O)c1ccc2c(c1)OCO2)c1cccnc1	3.8	6.6	2.4	-2.6	3.6	3.8	nt
O=C(COC(=O)c1ccco1)NCc1ccccc1Cl	1.0	-4.8	-3.0	-0.3	2.8	58.2*	37.7*
Cc1ccc(S(=O)(=O)N(C)C)cc1NC(=O)COC(=O)C1CCCC1	7.2	7.2	1.1	1.4	-0.1	16.7	nt
O=C(COC(=O)c1ccccc1)Nc1ccc(Cl)cn1	7.4	1.6	0.0	1.6	0.2	45.8*	49.2*
SMILES	PAFAH1B3 inh	pPAFAH inh	LYPLA2 inh	LYPLA1 inh	PAFAH1B2 inh	PAFAH2 inh	PAFAH2 confirm
O=C(COC(=O)c1ccc(CO)cc1)Nc1ccc(OC(F)F)cc1	3.6	-5.7	-6.0	-5.1	2.3	81.5*	74.2*
CCN(CC)c1ccc(S(=O)(=O)N2CCOCC2)cc1NC(=O)COC(=O)/C=C/c1ccco1	-3.2	nt	nt	nt	1.7	54.8*	42.4*
CC(C)C(=O)Nc1ccc(C(=O)Nc2ccc(S(=O)(=O)N3CCOCC3)cc2)cc1	-1.5	1.0	0.8	-2.9	-2.8	-5.6	nt
CSc1ncccc1C(=O)OCC(=O)Nc1ccc2c(c1)OCO2	2.3	5.4	-3.9	-3.6	0.7	28.8	nt
Cc1nn(CC(=O)NCC(C)c2ccccc2)c(=O)c2cc3occc3n12 (stereo unspecified)	3.7	1.1	-6.2	-4.8	3.0	-8.8	nt
O=C(COC(=O)c1ccc2c(c1)OCO2)Nc1ccccc1F	7.4	5.7	7.4	2.9	1.9	53.7*	48.6*
Cc1cccc(C)c1NC(=O)COC(=O)c1ccc2c(c1)OCO2	-4.2	4.9	3.4	-1.7	2.4	28.1	nt
O=C(O)CN1C(=O)/C(=C\c2ccccc2OCc2ccc(Cl)cc2)SC1=S	4.9	17.9	10.8	0.0	19.9	30.1*	21.9
CCn1cnc2c1c(=O)n(CC(=O)Nc1ccc(C(N)=O)cc1)c(=O)n2Cc1ccccc1	-2.4	2.0	-4.7	-2.8	0.0	-9.4	nt
O=C(c1cnn2c(C(F)(F)F)cc(-c3ccccc3)nc12)N1CCCc2ccccc21	-1.1	6.3	5.2	3.4	1.5	38.6*	39.0*
COc1ccc(Cl)cc1NC(=O)CN1CCC(NC(=O)C2CC2)CC1	-2.0	-1.9	-5.2	-2.7	1.6	-1.3	nt
CS(=O)(=O)c1ccc(Cl)c(NC(=O)Cc2ccccc2F)c1	7.0	13.4	-6.7	0.5	0.8	52.2*	30.4*
Cc1cc(NCCCO)n2nc(-c3cccs3)cc2n1	0.5	0.6	0.6	-2.3	5.0	-3.8	nt
O=C(c1ccc(Oc2ccc([N+](=O)[O-])cc2Cl)cc1)N1CCCC1	-3.2	14.0	7.5	1.6	2.1	40.4*	30.0*
Cc1c(C(c2cccc(Br)c2)c2c(C)n(C)n(-c3ccccc3)c2=O)c(=O)n(-c2ccccc2)n1C	4.1	0.7	0.5	-0.5	1.6	38.7*	20.4
Cc1ccc(-c2nnc(COC(=O)c3cccs3)o2)cc1	-4.5	4.6	3.0	1.6	7.3	53.9*	37.9*
COc1ccc([N+](=O)[O-])c(S(=O)(=O)c2ccccc2)n1	nt	1.9	2.3	0.8	nt	nt	nt
CC(=O)N(c1ccccc1C)C1CCCC1	3.9	1.7	3.3	-0.2	7.7	-4.2	nt
O=S1(=O)CC2SC(=S)N(Cc3ccccc3)C2C1 (stereo unspecified)	nt	0.4	-0.3	0.0	nt	nt	nt

Compound activity from PubChem.
